The values that follow come from publication PMC4081100, “A DNA-binding-site landscape and regulatory network analysis for NAC transcription factors in Arabidopsis thaliana”.

Common to all, as to test: universal protein binding microarray (PBM); transcription factors of Arabidopsis thaliana; high values mean tight binding
Holding throughout (conditions): protein: recombinant; tags: GST; chain copies: 2; dsDNA, one strand shown

For assay [1], the target named is T1, GST-ANAC092(1-176) (Arabidopsis thaliana, UniProt Q9FKA0 1-176).
T1 sequence: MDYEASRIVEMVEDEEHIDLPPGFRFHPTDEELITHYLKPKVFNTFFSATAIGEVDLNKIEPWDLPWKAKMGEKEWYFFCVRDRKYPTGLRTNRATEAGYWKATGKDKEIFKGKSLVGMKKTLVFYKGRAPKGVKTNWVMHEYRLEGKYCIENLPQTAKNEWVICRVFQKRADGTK
In outline:
(§1)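 Binding is expressed as the normalised enrichment score (E-score). Proteins carrying a GST tag, whether NAC-domain, full-length or DNA-binding-domain forms, were induced in cells, and zinc acetate was added for zinc-finger proteins. After purification on glutathione–Sepharose 4B and quantification by A280 or anti-GST western blot, each was applied in duplicate at 200 to 500 nM final to custom all-10-mer Agilent 4 × 180K arrays made double-stranded by primer extension. Gapped and ungapped 8-mers were scored.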

Assay [2] has as its target T2, GST-ANAC019 NAC domain (Arabidopsis thaliana, UniProt Q9C932 14-162).
T2 sequence: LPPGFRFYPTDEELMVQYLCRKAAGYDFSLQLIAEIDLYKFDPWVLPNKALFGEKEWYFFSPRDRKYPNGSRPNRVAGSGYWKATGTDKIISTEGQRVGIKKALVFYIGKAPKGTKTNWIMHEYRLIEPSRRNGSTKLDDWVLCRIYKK
In outline:
as §1

In assay [3] the target is T3, GST-ANAC055(1-171) (Arabidopsis thaliana, UniProt Q9LDY8 1-171).
T3 sequence: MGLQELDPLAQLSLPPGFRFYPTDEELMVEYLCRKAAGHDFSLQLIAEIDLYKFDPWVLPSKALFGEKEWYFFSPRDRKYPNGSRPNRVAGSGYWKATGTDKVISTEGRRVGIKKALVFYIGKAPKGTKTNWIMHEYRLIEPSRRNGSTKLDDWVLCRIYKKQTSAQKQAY
In outline: as §1

The target in assay [4] is T4, GST-ATAF1 NAC domain (Arabidopsis thaliana, UniProt Q39013 7-158).
T4 sequence: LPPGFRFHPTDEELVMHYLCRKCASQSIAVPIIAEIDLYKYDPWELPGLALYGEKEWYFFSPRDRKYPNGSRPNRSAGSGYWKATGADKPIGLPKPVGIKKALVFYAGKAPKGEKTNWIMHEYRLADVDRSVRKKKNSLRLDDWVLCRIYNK
The method in brief: as §1

Assay [5] has as its target T5, GST-ANAC092(1-285) full length (Arabidopsis thaliana, UniProt Q9FKA0 1-285).
T5 sequence: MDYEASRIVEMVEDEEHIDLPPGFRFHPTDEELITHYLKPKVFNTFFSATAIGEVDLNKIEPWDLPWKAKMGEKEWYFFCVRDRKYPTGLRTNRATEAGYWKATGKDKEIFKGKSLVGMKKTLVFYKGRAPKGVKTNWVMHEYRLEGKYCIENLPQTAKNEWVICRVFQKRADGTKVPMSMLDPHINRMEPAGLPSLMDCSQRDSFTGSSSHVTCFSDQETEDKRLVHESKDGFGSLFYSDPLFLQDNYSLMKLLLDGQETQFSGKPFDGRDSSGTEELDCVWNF
The method in brief:
as §1

The target in assay [6] is T6, GST-NAP(1-166) (Arabidopsis thaliana, UniProt O49255 1-166).
T6 sequence: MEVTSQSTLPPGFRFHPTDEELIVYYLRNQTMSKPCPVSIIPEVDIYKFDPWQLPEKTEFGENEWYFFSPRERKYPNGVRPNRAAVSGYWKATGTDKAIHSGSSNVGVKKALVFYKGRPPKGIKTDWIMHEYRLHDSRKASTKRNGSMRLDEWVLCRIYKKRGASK
In outline:
as §1

The target in assay [7] is T7, GST-NST2(1-184) (Arabidopsis thaliana, UniProt Q9M274 1-184).
T7 sequence: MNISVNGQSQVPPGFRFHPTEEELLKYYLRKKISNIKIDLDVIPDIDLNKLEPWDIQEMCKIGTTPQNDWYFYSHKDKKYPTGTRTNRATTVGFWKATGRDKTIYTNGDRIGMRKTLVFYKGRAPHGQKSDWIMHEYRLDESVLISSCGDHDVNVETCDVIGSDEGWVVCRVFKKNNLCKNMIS
In outline:
as §1

Assay [8] has as its target T8, GST-SND1(1-203) (Arabidopsis thaliana, UniProt Q9LPI7 1-203).
T8 sequence: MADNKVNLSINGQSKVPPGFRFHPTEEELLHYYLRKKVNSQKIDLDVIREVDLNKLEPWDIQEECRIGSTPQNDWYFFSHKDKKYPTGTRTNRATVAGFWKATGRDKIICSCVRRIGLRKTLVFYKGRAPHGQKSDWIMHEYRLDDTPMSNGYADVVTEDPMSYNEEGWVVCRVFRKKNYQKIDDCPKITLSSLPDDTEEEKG
In outline: as §1

Assay [9] addresses T9, GST-VND3 NAC domain (Arabidopsis thaliana, UniProt Q9FH59 12-162).
T9 sequence: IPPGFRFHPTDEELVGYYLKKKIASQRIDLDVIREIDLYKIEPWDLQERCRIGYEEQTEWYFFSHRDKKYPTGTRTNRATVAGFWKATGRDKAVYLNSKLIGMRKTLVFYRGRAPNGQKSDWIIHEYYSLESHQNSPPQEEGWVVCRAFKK
The method in brief: as §1

In assay [10] the target is T10, GST-VND7 NAC domain (Arabidopsis thaliana, UniProt Q9C8W9 9-158).
T10 sequence: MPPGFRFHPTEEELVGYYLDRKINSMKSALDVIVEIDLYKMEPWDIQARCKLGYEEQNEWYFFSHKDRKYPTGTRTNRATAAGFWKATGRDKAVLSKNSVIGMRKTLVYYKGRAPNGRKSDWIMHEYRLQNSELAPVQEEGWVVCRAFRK
The method in brief:
as §1

In the case of AGCGTGTC, the binding signal is 0.398 E-score in [1]; 0.206 E-score in assay [2]; 0.174 E-score in assay [3]; 0.165 E-score in [4]; 0.432 E-score in assay [5]; 0.0924 E-score in [6]. For the same sequence, the binding signal was 0.107 E-score in [7], 0.131 E-score in [8], 0.156 E-score in assay [9] and 0.208 E-score in [10].

In the case of ACGTCATC, the binding signal in assay [1] came out at 0.418 E-score; in [2], 0.288 E-score; in [3], 0.285 E-score; in assay [4], 0.291 E-score; in [5] it was 0.449 E-score; in assay [6], 0.343 E-score. For the same sequence, the binding signal in [7] was found to be 0.214 E-score; in [8], 0.411 E-score; in assay [9], 0.327 E-score; in assay [10] it was 0.273 E-score.

Regarding CACGCCAC, the binding signal in assay [1] was found to be 0.481 E-score; in [2], 0.33 E-score; in [3], 0.268 E-score; in [4], 0.293 E-score; in assay [5], 0.488 E-score; in assay [6], 0.292 E-score. Also, the binding signal in assay [7] stood at 0.298 E-score; in [8] it was 0.386 E-score; in [9] it was 0.168 E-score; in assay [10] it was 0.271 E-score.

As for ACACGTTA, the binding signal in [1] amounted to 0.482 E-score; in [2], 0.165 E-score; in assay [3], 0.3 E-score; in assay [4], 0.35 E-score; in assay [5] it was 0.485 E-score; in assay [6], 0.222 E-score. Moreover, the binding signal in [7] was found to be 0.358 E-score; in assay [8], 0.413 E-score; in assay [9], 0.277 E-score; in assay [10], 0.237 E-score.

Regarding ACGTCTCT, the binding signal amounted to 0.0939 E-score in assay [1]; 0.451 E-score in assay [2]; 0.412 E-score in [3]; 0.452 E-score in [4]; 0.243 E-score in assay [5]; 0.381 E-score in assay [6]. Moreover, the binding signal in assay [7] was found to be 0.175 E-score; in assay [8], 0.0793 E-score; in assay [9], 0.418 E-score; in [10], 0.442 E-score.

Consider GATGCGTA, for which the binding signal is 0.368 E-score in assay [1]; 0.216 E-score in assay [2]; 0.227 E-score in assay [3]; 0.239 E-score in assay [4]; 0.416 E-score in assay [5]; 0.182 E-score in assay [6]. Besides, the binding signal in [7] is 0.185 E-score; in assay [8] it was 0.415 E-score; in [9] it was 0.267 E-score; in assay [10], 0.186 E-score.

Consider ATGCGTGC, for which the binding signal in assay [1] amounted to 0.429 E-score; in assay [2], 0.276 E-score; in assay [3], 0.217 E-score; in assay [4], 0.21 E-score; in assay [5], 0.452 E-score; in assay [6] it was 0.273 E-score. Moreover, the binding signal in assay [7] came to 0.221 E-score; in [8], 0.292 E-score; in [9] it was 0.191 E-score; in assay [10], 0.138 E-score.
